Active and inactive are the calls of the source.
What was measured:
[1] = system: Plasmodium falciparum Sir2 (PF13_0152, Sir2A); assay: Plasmodium falciparum Sir2A binding compounds – biochemical, small-molecule microarray, 635 nm fluorescence, primary screen (AID 1098); details: fluorescence 635 nm, higher = more signal;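 note: score merges spot fluorescence intensity with its signal-to-noise ratio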
[2] = probe aDKK1 binding to arrayed compounds – biochemical, biotinylated probe, 635/667 nm fluorescence, primary screen (AID 1099); details: small-molecule microarray, higher = more signal;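 note: score merges 667nm spot fluorescence with signal to noise across triplicate slides; reference of the scale not given here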
[3] = probe aCHRDL2 binding to arrayed compounds – biochemical, biotinylated probe, 635/667 nm fluorescence, primary screen (AID 1100); details: small-molecule microarray, higher = more signal
[4] = change in splice reporter luminescence, either direction, cell-based, HEK293, spliceosome inhibition project, primary screen (AID 1101); details: HEK293 splicing luciferase reporter, 24 h, higher = more signal, called active from +8 up or from −8 down;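 note: HEK293 cells carrying a splicing-competent luciferase reporter gene; test concentration not given here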
[5] = biological target: Fibroblast growth factor 10 (Homo sapiens) (UniProt O15520); assay: compounds binding fibroblast growth factor 10 – biochemical, small-molecule microarray, 635 nm fluorescence, primary screen (AID 1102); details: FGF10 binding, fluorescence 635 nm, higher = more signal
[6] = system: glycogen synthase kinase-3 (GSK3A per assay name; protocol says GSK3B); assay: compounds binding glycogen synthase kinase-3 – biochemical, small-molecule microarray, 635 nm fluorescence, GSK3A, primary screen (AID 1103); details: fluorescence 635 nm, higher = more signal; note: the record names both GSK3A and GSK3B
[7] = biological target: Epidermal growth factor receptor (Homo sapiens) (UniProt P00533); assay: compounds binding epidermal growth factor receptor – biochemical, small-molecule microarray, 635 nm fluorescence, primary screen (AID 1104); details: EGFR binding, higher = more signal;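 note: score merges 667 nm emission intensity with spot signal to noise over triplicate slides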
[8] = biological target: Follistatin-related protein 3 (Homo sapiens) (UniProt O95633); assay: compounds binding follistatin-related protein 3 – biochemical, small-molecule microarray, 635 nm fluorescence, primary screen (AID 1105); details: FSTL3 binding, higher = more signal;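 note: score merges emission near 667 nm and signal to noise per printed spot across three slides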
[9] = biological target: Dickkopf-related protein 1 (Homo sapiens) (UniProt O94907); assay: small molecules binding DKK1 protein – biochemical, small-molecule microarray, 635 nm fluorescence scan, primary screen (AID 1106); details: higher = more signal;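 note: score merges emission near 667 nm with signal to noise over three replicate slides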
[10] = system: Inhibin beta A chain (activin A); assay: small molecules binding activin A – biochemical, small-molecule microarray, 635 nm fluorescence scan, primary screen (AID 1107); details: INHBA, higher = more signal;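 note: mouse activin A protein probed at 4.33 µg/mL on printed slides; score merges bound-protein fluorescence near 667 nm with spot signal-to-noise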

Chain of Fibroblast growth factor 10 (Homo sapiens) (O15520 whole entry, looked up): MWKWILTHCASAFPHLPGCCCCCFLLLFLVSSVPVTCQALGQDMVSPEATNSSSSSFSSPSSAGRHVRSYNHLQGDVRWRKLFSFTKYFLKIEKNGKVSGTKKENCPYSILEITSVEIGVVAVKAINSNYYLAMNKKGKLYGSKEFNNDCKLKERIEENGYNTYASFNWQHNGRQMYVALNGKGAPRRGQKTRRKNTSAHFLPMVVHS
Chain of Follistatin-related protein 3 (Homo sapiens) (O95633 whole entry, looked up): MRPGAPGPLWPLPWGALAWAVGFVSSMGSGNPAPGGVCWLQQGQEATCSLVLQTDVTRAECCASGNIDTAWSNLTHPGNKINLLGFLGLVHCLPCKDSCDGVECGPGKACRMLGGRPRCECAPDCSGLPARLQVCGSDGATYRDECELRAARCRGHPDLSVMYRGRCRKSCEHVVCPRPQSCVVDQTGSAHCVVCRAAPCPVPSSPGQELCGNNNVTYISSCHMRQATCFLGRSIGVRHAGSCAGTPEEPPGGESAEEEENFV
Chain of Dickkopf-related protein 1 (Homo sapiens) (O94907 whole entry, looked up): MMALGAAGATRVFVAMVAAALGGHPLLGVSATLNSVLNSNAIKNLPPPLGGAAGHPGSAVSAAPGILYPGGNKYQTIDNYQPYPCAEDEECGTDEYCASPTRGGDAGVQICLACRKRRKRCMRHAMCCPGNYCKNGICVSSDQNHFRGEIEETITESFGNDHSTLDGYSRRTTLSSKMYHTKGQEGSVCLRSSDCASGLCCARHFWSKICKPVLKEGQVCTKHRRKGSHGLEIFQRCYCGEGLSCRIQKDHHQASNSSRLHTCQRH
Chain of Epidermal growth factor receptor (Homo sapiens) (P00533 whole entry, looked up): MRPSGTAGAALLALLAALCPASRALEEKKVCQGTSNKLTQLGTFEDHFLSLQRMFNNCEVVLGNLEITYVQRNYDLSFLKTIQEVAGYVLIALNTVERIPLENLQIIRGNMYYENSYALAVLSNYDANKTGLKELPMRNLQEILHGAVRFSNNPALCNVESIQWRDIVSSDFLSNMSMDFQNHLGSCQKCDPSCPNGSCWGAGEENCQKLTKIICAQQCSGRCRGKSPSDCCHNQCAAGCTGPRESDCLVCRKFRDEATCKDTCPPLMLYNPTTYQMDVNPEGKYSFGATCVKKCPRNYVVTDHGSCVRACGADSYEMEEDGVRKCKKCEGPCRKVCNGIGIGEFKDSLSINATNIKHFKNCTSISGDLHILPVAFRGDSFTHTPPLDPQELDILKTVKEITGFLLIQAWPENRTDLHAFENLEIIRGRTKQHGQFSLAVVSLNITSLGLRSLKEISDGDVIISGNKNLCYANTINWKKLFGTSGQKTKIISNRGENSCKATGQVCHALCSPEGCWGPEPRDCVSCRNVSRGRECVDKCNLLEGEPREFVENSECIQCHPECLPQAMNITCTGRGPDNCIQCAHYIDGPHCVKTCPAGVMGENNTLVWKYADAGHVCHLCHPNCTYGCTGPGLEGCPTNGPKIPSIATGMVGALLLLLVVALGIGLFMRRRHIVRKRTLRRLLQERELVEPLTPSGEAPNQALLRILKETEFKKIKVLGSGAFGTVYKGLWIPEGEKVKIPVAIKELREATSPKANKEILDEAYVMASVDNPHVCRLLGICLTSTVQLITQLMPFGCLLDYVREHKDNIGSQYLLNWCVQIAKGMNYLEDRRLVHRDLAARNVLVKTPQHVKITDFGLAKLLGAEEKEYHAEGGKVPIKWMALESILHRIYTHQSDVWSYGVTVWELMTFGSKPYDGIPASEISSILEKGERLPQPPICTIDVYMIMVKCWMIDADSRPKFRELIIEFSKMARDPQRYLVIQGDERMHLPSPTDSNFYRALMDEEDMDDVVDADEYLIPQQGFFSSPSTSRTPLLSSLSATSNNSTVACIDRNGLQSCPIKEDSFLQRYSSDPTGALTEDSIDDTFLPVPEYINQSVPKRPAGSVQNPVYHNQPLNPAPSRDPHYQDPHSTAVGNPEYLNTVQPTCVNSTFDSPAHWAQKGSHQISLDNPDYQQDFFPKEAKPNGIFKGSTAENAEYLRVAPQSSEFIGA

Row | Compound | composite z-score [1] | composite z-score [2] | composite z-score [3] | z-score [4] | composite z-score [5] | composite z-score [6] | composite z-score [7] | composite z-score [8] | composite z-score [9] | composite z-score [10]
1 | O=C1[C@H]2[C@H]3[C@H](O)[C@H](O)CC(=NOC[C@@H](O)COCc4ccco4)[C@H]3CC[C@H]2C(=O)N1C1CCCCC1 | 0.508 | -0.565 | -1.6 | -1.13 (inactive) | 0.0351 | 1.16 | 0.623 | 0.499 | 0.942 | 1.31
2 | CCCCCN1CC=CC23O[C@@H]4C=CCOC(=O)[C@@H]4[C@H]2C(=O)N(CCCCCCO)[C@@H]3C1=O (stereo not given in full) | 1.93 | -0.0936 | 0.734 | -0.0127 (inactive) | -0.655 | -1.08 | -1.31 | -1.81 | -1.54 | -0.395
3 | COCCOC(=O)N1C(=O)[C@@]2(c3ccccc31)[C@H](C(N)=O)[C@H]1C(=O)O[C@H](c3ccccc3)[C@H](c3ccccc3)N1[C@@H]2c1ccccc1OCCO | 1.31 | 0.756 | 0.799 | -0.0592 (inactive) | 1.23 | 0.98 | 0.483 | 0.584 | 0.516 | 0.617
4 | CC=CC1=C(CO)[C@H](O)[C@H]2O[C@H]2[C@H]1O | 0.412 | -0.346 | -0.786 | -0.383 (inactive) | 0.805 | 1.23 | 0.393 | 0.578 | 1.07 | -0.047
5 | CN(C)C(=O)[C@@]1(Cc2ccccc2)N=C(c2ccc(OCCCO)cc2)O[C@H]1c1ccccc1CN=[N+]=[N-] | 1.2 | 1.44 | 1.35 | 0.32 (inactive) | 1.47 | 0.777 | -0.194 | 0.732 | 0.0591 | 0.784
6 | O=C1C2=CC[C@H]3C(=O)N(Cc4ccc5c(c4)OCO5)C(=O)[C@H]3[C@H]2[C@H](O)[C@@H]2O[C@H]12 | 0.557 | -0.141 | -0.51 | 0.867 (inactive) | 0.385 | 0.526 | 0.65 | 0.459 | 0.347 | 0.29
7 | CO[C@H]1O[C@H](CO)[C@@H](OC(=O)Nc2ccc(C#N)cc2)[C@H](OC(=O)c2cc3ccccc3[nH]2)[C@H]1OC(=O)c1cc2ccccc2[nH]1 | 1.19 | 0.149 | 0.19 | -0.561 (inactive) | 0.747 | 1.16 | 0.119 | 0.588 | 0.295 | 0.354
8 | CCCCCCc1nc(CCCc2cc3c(c(CCCCCC)n2)[Si](C(C)C)(C(C)C)O[C@H]3c2ccccc2)cc2c1[Si](C(C)C)(C(C)C)O[C@H]2c1ccccc1 | -0.509 | -0.259 | -0.21 | -1.11 (inactive) | 0.0736 | -0.401 | 0.123 | 0.0624 | 0.476 | 0.656
9 | CCCNC(=O)[C@@H]1c2ccccc2C(=O)N(c2ccc(C)cn2)[C@H]1c1ccc(CO)cc1 | 1.78 | 0.662 | 0.733 | 1.12 (inactive) | -0.584 | -0.503 | -0.327 | -1.06 | -0.537 | 1.14
10 | CCCCC(=C=CC[C@H](O)c1ccccc1OCCO)C[C@H](O)COCc1ccccc1 | 1.45 | -0.001 | 0.309 | -0.139 (inactive) | 0.0624 | -0.285 | -0.792 | -0.349 | -0.355 | 0.778
11 | O=C(CS)NCCCCCNC(=O)[C@@H]1C[C@@H]2C(=O)N[C@@H](Cc3ccccc3)C(=O)N2[C@@H]1c1ccc(O)cc1 | 1 | 0.121 | 0.526 | 0.339 (inactive) | 1.02 | 1.17 | -0.146 | 0.265 | 0.325 | -0.516
12 | O=C(NN=C1C[C@@H](O)[C@@H](O)[C@@H]2[C@@H]3C(=O)N(c4ccc(F)cc4F)C(=O)[C@@H]3CC[C@@H]12)OCc1ccccc1 | 0.328 | -0.269 | -0.232 | 0.464 (inactive) | -0.0739 | -0.0799 | 0.452 | 0.297 | 0.092 | -0.103
13 | COCC(=C=CC[C@@H](O)c1ccccc1OCCO)CCO | 0.718 | 0.117 | 0.09 | 0.0385 (inactive) | 1.49 | -0.0421 | -0.423 | 0.135 | 0.335 | 0.706
14 | C=CCNC(=O)[C@H]1[C@@H]2C(=O)O[C@@H](c3ccccc3)[C@@H](c3ccccc3)N2[C@@H](c2ccc(O)cc2)[C@]12C(=O)N(C(=O)OCCOC)c1ccc(C#CC3=CCCCC3)cc12 | 1.79 | 0.298 | 0.263 | -0.75 (inactive) | 0.966 | 1.32 | 0.205 | 0.969 | 0.23 | 1.34
15 | C[C@@H]1CCC2C(=O)N(Cc3ccccc3)C[C@@H](O)CN2[C@H]1c1ccc(Br)cc1 (stereo not given in full) | 0.892 | -0.276 | -0.441 | -1.89 (inactive) | 0.91 | 0.104 | -0.0897 | 0.078 | 0.228 | 0.203
16 | CCOC(=O)[C@H](Cc1ccccc1)NC(=O)CCC1CC(OC(=O)NCc2ccc3c(c2)OCO3)CC2(CCCC(COC(=O)NCc3cccc(C(F)(F)F)c3)O2)O1 (stereo not given in full) | 0.239 | 0.113 | -0.338 | -1.18 (inactive) | 0.984 | 0.584 | 0.314 | 1 | 0.495 | 0.321
17 | COc1ccc(CCNC(=O)[C@@H]2c3ccccc3C(=O)N(c3ccc(C)cn3)[C@H]2c2ccc(CO)cc2)cc1 | 1.73 | 0.263 | 1.19 | -0.403 (inactive) | -1.06 | -0.37 | -1.68 | -1.16 | -2.4 | -0.082
18 | C=CC[C@@H]1C=C[C@H](ON=C2c3cc(OC)ccc3O[C@H](c3cccc(OC)c3)[C@H]2O)[C@@H](CO)O1 | 0.0678 | -0.403 | -0.626 | -0.766 (inactive) | 0.0385 | -0.325 | 0.379 | 0.0069 | 0.26 | -0.0002
19 | O=C1O[C@@H](c2ccccc2)[C@@H](c2ccccc2)N2[C@@H](c3ccc(O)cc3)[C@]3(C(=O)Nc4ccccc43)[C@@H](C(=O)O)[C@H]12 | 1.1 | 0.74 | 0.91 | 0.451 (inactive) | -0.0962 | 0.536 | -0.111 | -0.0238 | -0.465 | 0.385
20 | C=CCC(OC(C)=O)[C@@H]1[C@@H](N(Cc2cc3ccccc3o2)C(=O)Cc2ccc(F)cc2)c2cc(OCCCO)ccc2N1C(=O)Cc1ccc(OC)cc1 (stereo not given in full) | -0.144 | -0.361 | 0.102 | -0.844 (inactive) | 0.0509 | -1.17 | -0.239 | -0.0882 | -0.191 | 0.772
21 | C[C@H]1CC[C@@H](C(=O)O)N[C@@H]1c1ccc(C#CCN(C)C)cc1 | 0.785 | -0.275 | -0.337 | -0.248 (inactive) | 0.425 | 0.429 | 0.44 | 0.481 | 0.33 | 0.222
22 | COc1ccc([Si](C)(C)[C@H]2[C@H](CC(=O)N3CCC[C@H]3CO)O[C@@]3(C(=O)N(Cc4cccc(N5C(=O)COc6ccccc65)c4)c4ccccc43)[C@@H]2C)cc1 | 1.21 | -0.248 | -0.364 | -0.867 (inactive) | 0.369 | 0.803 | 0.771 | 0.959 | 0.519 | 0.572
23 | CC(C)(C)N1C(=O)[C@H]2[C@H]3[C@H](O)[C@H](O)CC(=NO[C@@H]4O[C@H](CO)[C@@H](O)[C@H](O)[C@H]4O)[C@@H]3CC[C@H]2C1=O | 0.756 | -0.393 | -0.854 | 0.519 (inactive) | 0.522 | 0.869 | 0.768 | 1.01 | 1.15 | 0.911
24 | CC(C)CON=C1C[C@@H](O)[C@@H](O)[C@@H]2[C@@H]3C(=O)N(C[C@@H]4CCCO4)C(=O)[C@@H]3CC[C@H]12 | 0.651 | -0.273 | -0.356 | 0.132 (inactive) | 0.505 | 0.33 | 0.265 | 0.417 | 0.24 | 0.07
25 | COc1ccc(O[C@H]2C=C[C@@H](c3ccccc3)O[C@@H]2COC(=O)CCC(C)=NOCC[C@@H]2C=C[C@H](OC(C)=O)[C@@H](COC(C)=O)O2)cc1 | 0.868 | -0.0184 | -0.483 | -0.484 (inactive) | -0.249 | -0.362 | 0.275 | 0.415 | 0.371 | 1.22
26 | COc1ccc([Si](C)(C)[C@@H]2[C@@H](CC(=O)N3CCC[C@H]3CO)O[C@]3(C(=O)N(Cc4cccc(N5CCC5=O)c4)c4ccccc43)[C@H]2C)cc1 | 1.71 | -0.264 | 0.363 | -0.399 (inactive) | 0.118 | 0.773 | 0.144 | 0.7 | 0.726 | 0.245
27 | CC(C)[C@@H](OCc1ccccc1)[C@H](C)C=NO[C@H](C)c1cn([C@H](CO)Cc2ccccc2)nn1 | 0.45 | -0.25 | -0.566 | -0.652 (inactive) | 0.503 | 0.562 | 0.173 | 0.474 | 0.804 | -0.172
28 | COCCOC(=O)N1C(=O)[C@@]2(c3cc(C#CC4(O)CCCCCC4)ccc31)[C@H](C(=O)N1CCN(c3ncccn3)CC1)[C@H]1C(=O)O[C@H](c3ccccc3)[C@H](c3ccccc3)N1[C@@H]2c1ccc(OCCO)cc1 | 1.4 | 0.0932 | -0.0616 | -0.702 (inactive) | 1.18 | 1.3 | 0.729 | 1.19 | 0.738 | 0.274
29 | C#C[C@@H](CC)O[Si](C#Cc1ccc(Oc2ccccc2)cc1)(C(C)C)C(C)C | 0.301 | -0.137 | -0.225 | -1.17 (inactive) | 0.706 | 0.777 | 0.185 | 0.773 | 0.125 | 0.0324

— PubChem BioAssay
